Assay results reported in PubChem BioAssay (NCI).
This is part of a sample that, as a whole, favours compounds with a hit. Of some 83,000 tested, about 20% had one in any assay.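 Activity criterion: percent growth below 10, measured after cells in 96-well plates were exposed to a single compound concentration for 48 hours.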 Values without a mark were called inactive. The source made the active and inactive calls.

These compounds were tested on K-562 leukemia (assay: NCI-60 one-dose screen, 48 h (100 = growth as untreated, 0 = no growth, -100 = all killed)). Details: 10 µM unless noted.

Compound	growth
COc1cc2c3c(c1)nc(C)n3CCC2	98.8%
Cc1sc2c(c1C)c(=O)nc1c(-c3nc4ccccc4s3)n[nH]n12	94%
COc1cc2c(cc1OCCCCCN1CCN(c3ncnc4ccccc34)CC1)N=CC1CCCN1C2=O (centres undefined)	5.44% (active)
COc1cc2c(cc1OCCCCN1CCN(CC(=O)Nc3ccc(Cl)cc3C(=O)c3ccccc3Cl)CC1)N=CC1CCCN1C2=O (centres undefined)	-53% (active)
CCOC(=O)C1=C(C)NC(=O)NC1c1cc(=O)oc2ccc(C)cc12 (centres undefined)	103%
COc1ccc2nc3cc(Cl)ccc3c(Nc3ccc(N(C)C)cc3)c2c1	80.2%
C[C@@H](C[C@H](CCO)c1cc(C(F)(F)F)cc(C(F)(F)F)c1)c1ccc2ccccc2c1	33%
COc1ccc2c(CCCc3ccc(Cl)cc3Cl)c3[n+](cc2c1OC)CCc1cc2c(cc1-3)OCO2	6.33% (active)
COc1cc2c(cc1OCCCCCCN1CCN(c3ncnc4ccccc34)CC1)N=CC1CCCN1C2=O (centres undefined)	-15.9% (active)
c1cc[n+](Cc2c3ccccc3cc3c2ccc2ccccc23)cc1	16.4%
CC(C)[C@@H]1CC[C@]2(CO2)[C@@H]2C(=O)OCC(C(=O)O)=C[C@H]21	7.2% (active)
N#Cc1c(NC(=O)c2cccs2)[n+]([O-])c2ccc(F)cc2[n+]1[O-]	91.3%
CC(CCCC(=O)O)c1ccoc1 (centres undefined)	103%
CCCCCCCC(=O)SCC/C=C/[C@@H]1CC(=O)NCc2nc(co2)C2=N[C@@](C)(CS2)C(=O)N[C@@H](C(C)C)C(=O)O1	6.6% (active)
Nc1c(C(=O)c2ccccc2)sc2nc(-c3cccs3)ccc12	14.1%
COc1ccc2c(CCCCC(c3ccccc3)c3ccccc3)c3[n+](cc2c1OC)CCc1cc2c(cc1-3)OCO2	-7.74% (active)
CC(C)(C)C(=O)OCOP(=O)(OCOC(=O)C(C)(C)C)C1CCCN(OC(=O)c2ccccc2)C1=O (centres undefined)	9.43% (active)
O=C(Cc1ccccc1)Nc1nnc(NC2CCN(c3nnc(NC(=O)Cc4ccccc4)s3)CC2)s1	87.9%
CCCCCCC1(/C=N/NC(N)=O)NC(=O)NC1=O (centres undefined)	102%
CC(N)C(Cc1ccc(Cl)cc1)c1ccc(Cl)cc1 (centres undefined)	0.46% (active)

Compound	growth
CC(C)[C@@H](C)/C=C/[C@@H](C)[C@H]1CCC2=C3C=CC4=CC(=O)CC[C@]4(C)[C@H]3CC[C@@]21C	92.6%
CCOC(=O)C1=C(C)N=C2Sc3cc(OC(F)(F)F)ccc3N2[C@H]1c1ccccn1	21.9%
COC(=O)[C@]12CC[C@@H](C)[C@H](C)[C@@H]1C1=CC[C@@H]3[C@@]4(C)C(c5cnco5)=C[C@@](C)(CO)C4=CC[C@@]3(C)[C@]1(C)CC2	30.8%
C=C1C(=O)O[C@H]2[C@H]1CC/C(Cn1cc(-c3cc(C)c(C)cc3C)nn1)=C\CC[C@@]1(C)O[C@@H]21	-10.7% (active)
C=C1C(=O)O[C@H]2[C@H]1CC/C(CNC(=O)c1cc3cc(OC)ccc3[nH]1)=C\CC[C@@]1(C)O[C@@H]21	-3.44% (active)
C=CCC(=O)N[C@H](/C=C/C(=O)O)Cc1ccc(-c2cc(Cl)cc(Cl)c2)cc1	96.7%
NN1C(=O)CSC1=S	101%
CC(=O)C(C(C)=O)C(c1ccccc1)C(C(C)=O)C(C)=O	95.9%
COc1cc(NCCN(CC(C)C)CC(C)C)c2ncc(C)cc2c1	34.2%
COc1ccc2c(CCC(c3ccccc3)c3ccccc3)c3[n+](cc2c1OC)CCc1cc2c(cc1-3)OCO2	6.12% (active)
O=C1CC(c2ccc3c(c2)OCO3)c2ncn(-c3ccc(Cl)cc3)c2N1 (centres undefined)	14.3%
Clc1nc(Cl)c2ncn(CC#CCn3cnc4c(Cl)nc(Cl)nc43)c2n1	-13% (active)
COc1ccc(C2CC(=O)c3c(O)c(OC)c(OC)c(OC)c3O2)c(O)c1 (centres undefined)	13.9%
C[N+](C)(CCOC(c1ccccc1)c1ccccc1)CC(=O)OCc1ccccc1	126%
Nc1c2c(c(O)c3c1=C(CO)C=N3)=NCCS2	-33.1% (active)
Cc1cccc(NC(=O)[C@@H]2c3ccccc3C(=O)N(c3ccc(Cl)cc3)[C@H]2c2ccc(Cl)cc2)n1	47.7%
CC(N)C(Cc1ccccc1)c1ccc(Cl)cc1 (centres undefined)	87%
C=CCCCC(=O)CCC(=O)OCC1O[C@@H](O[C@@H]2C(O)[C@@H](OC(C)=O)C(C)O[C@H]2O[C@H](CC=C)CCCCC)C(O)[C@@H](OC(=O)/C(C)=C/C)[C@@H]1OC(=O)/C=C/c1ccccc1 (some centres undefined)	34.3%
COc1ccc2c(c1OC)C(=O)O[C@@H]2[C@H]1c2c(c(C#CC#Cc3ccc(F)c(F)c3)c3c(c2OC)OCO3)CCN1C	87.1%
